Source: PubChem BioAssay (NCATS)
Inconclusive results are not listed. Entries that show only a call come without a potency. Calls of active or inactive are those of the source. Calls come from the whole dose curve; as a rule, active = well fitted inhibition curve with a large enough effect; inconclusive = small, poorly fitted or top-dose-only effect; inactive = flat fitted curve, though single readings scatter.

Experiment: P-glycoprotein substrates identified in KB-8-5-11 adenocarcinoma cell line, qHTS therapeutic library screen (AID 1346987); note: nearly all actives have a fitted effect of over 65% in size
In short: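 Compounds are pinned in dose-response onto KB-8-5-11 cells (500 cells/well, colchicine-free medium) and left 72 h at 37 degree C. CellTiter-Glo luminescence then yields AC50 values.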
Potency is the fitted concentration of half-maximal effect.

Structure (SMILES)	Potency
CCC(C)(C)OC(=O)N[C@@H](Cc1c[nH]c2ccccc12)C(=O)N[C@@H](CCSC)C(=O)N[C@@H](CC(=O)O)C(=O)N[C@@H](Cc1ccccc1)C(N)=O	inactive
CC(=O)O[C@H]1C[C@@](O)(C(C)C)[C@@H]2[C@@H](OC(=O)c3ccc(O)cc3)CC(C)=CC[C@@]12C	inactive
C[C@H]1[C@H](/C=C/c2ccc(-c3ccccc3C#N)cn2)[C@@H]2[C@@H](C)OC(=O)[C@@H]2C[C@@H]1C	16.4 µM (active)
Fc1ccc2[nH]ccc2c1-c1nc(N2CCOCC2)c2sc(CN3CCN(CC4CC4)CC3)cc2n1	20.6 µM (active)
CC(C)=C[C@@H]1[C@H](CO[C@@H]2O[C@H](CO)[C@@H](O)[C@H](O)[C@H]2O)C1(C)C	inactive
CNCCCC1(c2ccccc2)OC(C)(C)c2ccccc21 (stereo not drawn)	inactive
CC1=C(C(=O)OC2CCCCC2)C(c2ccc([N+](=O)[O-])cc2)C2=C(CC(C)(C)CC2=O)N1 (stereo not drawn)	inactive
C/C=C(\C)[C@@H]1C(C)=C[C@@H]2[C@H]([C@@H]1/C=C/C=C/C(=O)O)[C@@H](C)CC[C@@H]2O	11.4 µM (active)
CC(=O)O[C@@H]1C[C@@]2(C)C(CC[C@]3(C)C2CC=C2C4CC(C)(C)CC[C@]4(C(=O)O)CC[C@]23C)C(C)(C)[C@H]1O (stereo partly drawn)	inactive
Clc1ccc(Nc2nc3ccccc3c3nc(C4CCCCC4)[nH]c23)cc1Cl	16.4 µM (active)
COC1CC(O[C@H]2CC[C@]3(C)C4CC[C@]5(C)C(C6=CC(=O)OC6)=CCC56OC46CC[C@@H]3C2)OC(C)C1O[C@@H]1O[C@H](CO[C@@H]2O[C@H](CO)[C@@H](O)[C@H](O)[C@H]2O)[C@@H](O)[C@H](O)[C@H]1O (stereo partly drawn)	3.1 µM (active)
CC[C@H](C)/C=C(C)/C=C/C1=CC2=C(Cl)C(=O)[C@](C)(O)[C@H](OC(C)=O)[C@H]2CO1	inactive
COc1cc(CCO)ccc1O[C@@H]1O[C@H](CO)[C@@H](O)[C@H](O)[C@H]1O	inactive
NC(=O)N1CCC(CC(=O)N2CCC(C3c4ncc(Br)cc4CCc4cc(Cl)cc(Br)c43)CC2)CC1 (stereo not drawn)	18.4 µM (active)
Cc1cc2occ(CN(C)CCN(C)Cc3cn(-c4cccc(C(F)(F)F)c4)c4ccccc34)c(=O)c2cc1C	18.4 µM (active)
Cc1cc(C(=O)Nc2cc(Nc3ccc4c(/C=C/c5ccccn5)n[nH]c4c3)ccc2F)n(C)n1	18.4 µM (active)
Cc1c(C2=CCN(C(=O)N(C)C(C)C)CC2)nnn1-c1cccnc1F	inactive

Structure (SMILES)	Potency
C=C(C)C(=O)O[C@H]1C[C@@](C)(O)C2(O)CCC(C)(/C=C3/OC(=O)C(COC)=C31)O2 (stereo partly drawn)	6.4 µM (active)
CCn1c(=O)c(-c2ccc(Cl)cc2Cl)cc2cnc(Nc3ccc(N4CCNCC4)c(F)c3)nc21	20.6 µM (active)
COc1ccc(NC(=O)c2ccc(C(=N)N(C)C)cc2)c(C(=O)Nc2ccc(Cl)cn2)c1	inactive
Cn1ncc(Cl)c1-c1cc(C(=O)NC(CN)Cc2ccc(F)c(F)c2)oc1Cl (stereo not drawn)	14.6 µM (active)
O=C(Nc1ccc(N(Cc2ccsc2)C(=O)Cn2nnc3ccccc32)cc1)C1CC1	inactive
Nc1c(S(=O)(=O)c2ccccc2)c2nc3ccccc3nc2n1-c1ccc(F)cc1	inactive
C=C1C(=O)O[C@@H]2C[C@H](C)C3=CC(=O)[C@H](O)[C@@]3(C)C[C@H]12	inactive
O=C(CCl)Nc1cccc(NC2=NS(=O)(=O)c3ccccc32)c1	18.4 µM (active)
CC#CCC(C)[C@H](O)/C=C/[C@@H]1[C@H]2c3cccc(CCCC(=O)O)c3O[C@H]2C[C@H]1O (stereo partly drawn)	inactive
Cn1cc(-c2ccc(S(=O)(=O)n3ccc(/C=C/C(=O)Nc4ccccc4N)c3)cc2)cn1	2.59 µM (active)
COC1=CC(=O)O/C1=C(/OC)[C@@H]1O[C@H]1c1ccccc1	inactive
C[C@@H](NC(=O)c1ccc(C#Cc2cccc(F)c2)cn1)C(C)(C)O	inactive
CC(=O)O[C@H]1C[C@@H]2CC[C@@H]3[C@H](CC[C@@]4(C)[C@H]3C[C@H](N3CC[N+](C)(C)CC3)[C@@H]4OC(C)=O)[C@@]2(C)C[C@@H]1N1CC[N+](C)(C)CC1	inactive
COc1cc(O)cc(OC2OC(CO)C(O)C(O)C2O)c1 (stereo not drawn)	inactive
CCCC(=O)N1CCCN(c2nc(N)c3cc(OC)c(OC)cc3n2)CC1	inactive
CC[C@@H](C)Nc1cc(C(=O)NC2CC3CCC(C2)N3c2ccc(C(=O)C3CC3)cn2)c(C)cc1C(N)=O (stereo partly drawn)	0.13 µM (active)
